This test relates to MDA-MB-468 breast. The test can be described thus: NCI-60 one-dose screen, 48 h (100 = growth as untreated, 0 = no growth, -100 = all killed). Conditions: 10 µM unless noted.

Molecules are shown by their SMILES. Values joined by “and” are separate entries in the source; they are usually repeats but may differ in a detail not shown here. Equal values may be shown once. The panel holds about 83,000 compounds, 20% with a hit somewhere; the sample as a whole holds those more often.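 Assay: single dose, 48 h. Readout: percent growth (0 = no net growth; negative = cell death). Active: <10.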 A number with no mark means an inactive call. Active and inactive are the calls of the source.

With `Brc1ccc2[nH]cc(-c3nn4cc(-c5nccs5)nc4s3)c2c1`, the growth is 51.2%.
The same measure for `Cc1cc(C)cc(OCC(=O)O)c1`: 131%.
For the compound `CC1(O)CCC(Nc2cc(-c3ccc(C(F)(F)F)cc3)c(C#N)c3nc4ccccc4n23)CC1` (stereo not drawn), the growth is 86.8%.
Consider `CCN(CC)c1ccc2cc(C(Nc3ccc(Cl)cc3)c3nnnn3C(C)(C)C)c(=O)oc2c1` (stereo not drawn), for which the growth was 109%.
The same measure for `CCOC(=O)c1sc(NCC(=O)Nc2cccc([N+](=O)[O-])c2)c(C(=O)OCC)c1C`: -47.4% (active).
The same measure for `O=C(Nc1ccc(Cl)cc1F)c1cc(Br)ccc1O`: 0.453% (active); for `C/C(=C(/c1ccc(O)cc1)c1ccc(OCCN(C)C)cc1)c1ccccc1`: 58.4%; for `CC(=O)/C(=C\c1c(-c2ccccc2)[nH]c2ccccc12)S(=O)(=O)c1ccccc1`: 6.12% (active).
The same measure for `COc1ccc(S(=O)(=O)NCCCNc2nccc(-c3c(-c4cccc(N)c4)nc4sccn34)n2)cc1`: 78.7%; for `CCCCOc1ccc(NC(=O)n2nc(N=NN(C)C)c3ccc(Cl)cc32)cc1`: 97.9%.
For `O=C(/C(=C/c1ccc([N+](=O)[O-])cc1)SCc1ccc(Cl)cc1)c1ccc(F)cc1`, the growth is 77.2%.
`O=C(Cc1ccc(/C=C/C(=O)c2ncc[nH]2)cc1)Nc1cc(F)c(F)c(F)c1`: the growth is 8.95% (active).
The same measure for `Cc1ccc2c(c1)=C/C(=C\c1cc(-c3ccccc3)[nH]c1O)C(=O)N=2`: 8.74% (active).
The same measure for `O=C(NNc1cnccn1)c1nc2cc(F)ccc2n2cccc12`: -21.7% (active); for `O=c1n(C2OC(CO)C(O)C2O)ccc2nccn12` (stereo not drawn): 122%; for `O=C(CCCC(=O)Nc1ccc(-n2nnc3cc(Cl)c(Cl)cc32)cc1)Nc1ccc(-n2nnc3cc(Cl)c(Cl)cc32)cc1`: 18.9%.
As to `CCOC(=O)c1[nH]c(C)c(C(C)=O)c1C`, the growth is 87.2%.
`C=CC(=O)N1CCC=C(c2cc3c(N[C@H](C)c4ccccc4)ncnc3[nH]2)C1`: the growth was 9.58% (active).
The same measure for `CC1CC(C)(C)OB(OC(C)CC(C)(C)OB2OC(C)CC(C)(C)O2)O1` (stereo not drawn): 105%; for `Cc1cc(C)c2c(c1)N(C)c1ncnc(-n3cnc4cc(C)ccc43)c1CC2C` (stereo not drawn): 6.16% (active); for `O=C(O)c1ccc(NC(=O)c2cccc(Nc3ccnc(C(F)(F)F)c3)c2)cc1`: 108%.
On to `CS(=O)(=O)c1ccc(-c2[nH]c3ccc(F)cc3c2/C=N/NC(N)=S)cc1`, for which the growth was 8.01% (active).
The same measure for `CCC(N)(C(=O)O)c1ccc(F)cc1` (stereo not drawn): 105%; for `O=C(NC1CCCCCC1)c1ccc2c(=O)n3c(nc2c1)CCCCC3`: 81.2%.
The same measure for `COc1ccc(COc2cc3oc(=O)c4cc(C(C)O)ccc4c3cc2OC)cc1` (stereo not drawn): 41%; for `O=c1c2cc(Cl)ccc2oc2ccc(OCCCCCN3CCCCC3)cc12`: 59.9%.
Take `COC(=O)c1nc(-c2ccc(C)cc2)oc1S(=O)(=O)c1cccc(OC)c1`: the growth is 71.7%.
The same measure for `CCOC(=O)N1C/C(=C/c2ccc(F)cc2)C(=O)/C(=C/c2ccc(F)cc2)C1`: -55.6% (active); for `CC1=C(NCCN2CCCC2)C(=O)c2c(OCc3ccc(F)c(Cl)c3)cccc2C1=O`: 67.1%; for `CNC(=O)c1cc(Oc2ccc3nc(Nc4cc(Cl)cc(Cl)c4)ccc3c2)ccn1`: 54.1%.
In the case of `COc1ccc(/C=C2\CS(=O)(=O)C/C(=C\c3ccc(OC)cc3)C2=O)cc1`, the growth was -85.3% (active).
The same measure for `Brc1ccc(-c2nc3ccccc3s2)cc1`: 93%.
For the compound `O=c1[nH]c(CCl)nc2c1cnn2-c1ccccc1`, the growth was 96.6%.
The same measure for `C=CCC(OC(C)=O)c1ccc(C(C)C)cc1` (stereo not drawn): 105%.
The same measure for `C=C1C(=O)O[C@H]2[C@H]1CC/C(COC(=O)CCCc1c[nH]c3ccccc13)=C\CC[C@@]1(C)O[C@@H]21`: 23.1%; for `COc1cc2oc(-c3cccc(C(=O)N[C@@H](CC(C)C)C(=O)OC(C)(C)C)c3)cc(=O)c2c(OC)c1OC`: 85.6%; for `CCCCn1c2cc(OCc3cn(-c4ccc(Cl)cc4)nn3)ccc2c2ccnc(C)c21`: 22.3%.
The same measure for `CNC1=C(Br)C(=O)c2c(C(=O)OC)c(C)nc(C)c2C1=O`: 27.4%.
Take `C[C@@H](C[C@H](CCO)c1cc(C(F)(F)F)cc(C(F)(F)F)c1)c1ccc2ccccc2c1`: the growth was 83.9%.
The same measure for `CC(C)OC(=O)Nc1cc(F)ccc1F`: 92.8%.
With `O=c1c(-c2nc3ccccc3[nH]2)cc2ccccc2n1Cc1cn(Cc2ccc(F)cc2)nn1`, the growth is 4.78% (active).
`CCN1CCN(c2cc(-c3cn[nH]c3-c3cc(C)cc(OC)c3)nc(-c3cccnc3)n2)CC1`: the growth was 54.3%.
With `COc1ccc(-c2ccc(C)n2-c2ccc(-c3nc4ccccc4s3)cc2)cc1`, the growth is 3.77% (active).
The same measure for `COc1cccc(CNCCN2C(=O)c3ccc4c5c(ccc(c35)C2=O)C(=O)N(CCNCc2cccc(OC)c2)C4=O)c1`: 89.9%; for `ONc1nc(NO)c2[nH]cnc2n1`: 47.6%; for `O=C1CC(=O)N(c2ccccc2)O1`: 105%.
The same measure for `C=C1c2nc3ccccc3n2C=C(c2ccc(Cl)cc2)N1Cc1ccccc1`: 59.1%; for `COc1ccc(CCOc2cc3c(cc2OC)CCN(C(=O)NCc2cocn2)C3c2ccc(C)cc2C)cc1` (stereo not drawn): 3.86% (active); for `Cc1cccc(N=Cc2ccccc2O)c1C`: 103%.
As to `O=C(NCCNc1nccc(-c2c(-c3cccc(O)c3)nc3sccn23)n1)Nc1cc(C(F)(F)F)cc(C(F)(F)F)c1`, the growth is 57.8%.
The same measure for `CC(C)N(C(=O)c1ccccc1)C(C)C`: 86.2%.
For the compound `Nc1ccc(F)cc1F`, the growth was 92.7%.
The same measure for `Cc1c[nH]c(=O)n(Cc2nnc(CCC(=O)c3nc4ccccc4[nH]3)o2)c1=O`: -1.54% (active).
The same measure for `CCc1c(C)c2ccc(O)c(-c3cc(-c4ccccc4)c(C#N)c(=O)[nH]3)c2oc1=O`: 102%; for `Cc1cc(C(=O)Nc2cc(Nc3ncccc3-c3ncnc4nc[nH]c34)ccc2F)cc(C(F)(F)F)c1`: 93.6%; for `CCCCCCCCCCCCCCCCCCSC(=N)N`: 67.8%.
The same measure for `COc1ccc2c(c1)/C(=C1/S/C(=N/c3nnc(C)s3)NC1=O)C(=O)N2Cc1ccc(Br)cc1`: 25.8%; for `COc1ccc(/C=C2\NC(=S)NC2=O)cc1`: 102%; for `CCN(CC)CCCCCCNc1ccnc2cc(Cl)ccc12`: 61.1%.
Consider `O=C(Nc1ccc(F)cc1F)c1cc(Cl)ccc1O`, for which the growth was -4.07% (active).
The same measure for `c1ccc2c(c1)oc1c3cccnc3ccc21`: -62% (active); for `CCCCN1CCCCn2c1nc1c2c(=O)n(C)c(=O)n1C`: 102%.
Take `O=C(O)C(=O)O`: the growth was 94.8%.
The same measure for `COC(=O)c1ccc2c(c1)nc(-c1cc3ccccc3[nH]c1=O)n2-c1cc(C(C)(C)C)[nH]n1`: 101%; for `COc1ccc(NC(=O)Nc2ccc(OCCCCCC(=O)NO)cc2)cc1`: 93.1%.
`NC(=O)C(=Cc1ccc(Cl)cc1)C(N)=O`: the growth is 3.1% (active).
The same measure for `N#Cc1c(-c2ccco2)nc2c(c(-c3ccccc3)nn2-c2ccccc2)c1-c1ccc(O)cc1`: 92.4%; for `CN1CCN(Cc2ccc(NC(=O)c3cncc(C#Cc4[nH]nc5ncncc45)c3)cc2C(F)(F)F)CC1`: 58%; for `O=S(=O)(N=C1C(Cl)=C(Cl)C(=NS(=O)(=O)c2ccccc2)C(Cl)=C1Cl)c1ccccc1`: 70.3%.
On to `O=CNc1ccc2c(c1)Cc1cc([N+](=O)[O-])ccc1-2`, for which the growth is -29.6% (active).
The same measure for `NC(=S)N=Nc1c(O)c2ccccc2c2ccccc12`: 88.3%.
The same measure for `CN(C)CC1C(=O)O[C@H]2[C@H]1CC/C(COC(=O)NCc1ccc(Cn3c(=O)sn(CCCI)c3=O)cc1)=C\CC[C@@]1(C)O[C@@H]21` (stereo partly drawn): -73.3% (active); for `O=C(N/N=C/c1c(Cl)cccc1Cl)c1cccnc1Nc1cccc(C(F)(F)F)c1`: 26.6%.
Consider `COc1cc(CCn2nnc3c(NCCCCO)ncnc32)cc(OC)c1`, for which the growth is 93.5%.
The same measure for `N=C(N)c1ccc(-c2ccc(-c3ccco3)o2)cc1`: 22.9%; for `O=C(Cn1c[n+](CC(=O)c2ccc(-c3ccccc3)cc2)c2ccccc21)Nc1cccc2cccnc12`: -6.11% (active); for `CCOC(=O)c1c(C)c2c(n1C)CSc1cc(S(=O)(=O)c3ccccc3)c(=O)[nH]c1-2`: 2.42% [100 µM] (active).
The same measure for `C=C(C)[C@@H]1CC[C@]2(C(=O)OC)CC[C@]3(C)[C@H](CC[C@@H]4[C@@](C)(CC/C(N)=N/O)[C@H](C(=C)C)CC[C@]43C)[C@@H]12`: 99.5%.
For `Cc1ccc(-c2cn3cc([N+](=O)[O-])ccc3n2)cc1`, the growth was 56.3%.
As for `OCCN1CCN(CCO)CC1`, the growth is 107% and 103% and 105%.
The same measure for `COc1cc(C(=O)N2CCN(c3ccccc3)CC2)c2ccccc2n1`: 5.08% (active); for `CN(C)CCn1c(=O)c2c3cc4c(cc3n(CCN(C)C)c2c2ccc(Cl)cc21)OCO4`: 41%; for `COc1ccc(-c2nc3ccc4[nH]ncc4c3c3c2CCCC3)cc1B(O)O`: 31.5%.
The same measure for `CN(C)c1ccc(C(=N)c2ccc(N(C)C)cc2)cc1`: -45.5% (active) and -18.9% (active); for `Cc1c(Cl)cccc1S(=O)(=O)Nc1ccc2c(c1)C(=O)N(C1CCC(=O)NC1=O)C2=O` (stereo not drawn): 27.2%.
Turning to `c1ccc(-c2nc3ccccc3s2)cc1`, the growth is 96.4%.
The same measure for `CCOC(=O)c1cnc2ccc(OC)cc2c1Nc1cccc(S(=O)(=O)NC)c1`: 113%.
The same measure for `CC(C)OC(C(=O)O)c1ccccc1` (stereo not drawn): 113%.

(Values after PubChem BioAssay (NCI).)
